# Results filed as inconclusive are left out. Active and inactive are the calls of the source. How the source made its calls: active means hit-call score of the fitted dose curve at least 0.9, where 1 is the maximum; inconclusive means response in the unintended direction; inactive means score below 0.9.
# Biological target: Norway rat Vesicular Monoamine Transporter (VMAT2), neurotransmitter transporter, Slc18a2 (gene 25549) (UniProt Q01827)
# Assay: NVS_TR_rVMAT2: NovaScreen (NVS) Transporter Assay for Norway rat Vesicular Monoamine Transporter (VMAT2), neurotransmitter transporter (AID 2283376);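 further: actives lower the bound radioligand signal below the DMSO level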
# Method: NVS_TR_rVMAT2 is a biochemical, single-readout assay that uses extracted gene-proteins from Rat forebrain in a tissue-based cell-free assay. Measurements were taken 1 hour after chemical dosing in a 96-well plate.NVS_TR_rVMAT2 is one of one assay component(s) measured or calculated from the NVS_TR_rVMAT2 assay. It is designed to make measurements of radioligand binding, a form of binding reporter, as detected with scintillation counting signals by Filter-based radiodetection technology.Data from the assay component NVS_TR_rVMAT2 was analyzed into 1 assay endpoint. This assay endpoint, NVS_TR_rVMAT2, was analyzed in the positive analysis fitting direction relative to DMSO as the negative control and baseline of activity. Using a type of binding reporter, loss-of-signal activity can be used to understand changes in the binding as they relate to the gene Slc18a2. Furthermore, this assay endpoint can be referred to as a primary readout, because the performed assay has only produced 1 assay endpoint. To generalize the intended target to other relatable targets, this assay endpoint is annotated to the transporter intended target family, where the subfamily is vesicular transporter.
# Binding assays used specific radioligands (tritiated, iodinated) with non-radioactive competitive displacement ligands in agonist or antagonist protocols (as indicated) and various reference compounds and inhibitors to titrate specific binding to receptors and transporters. Most enzyme assays (CYPs, kinases, phosphatases, proteases, HDACs) used recombinant protein and specific substrates (fluorescence mostly, some colorimetric and radioactive) and inhibitors, followed by a biochemical separation of substrate and product. All assays for the biochemical HTS were initially run in duplicate at a single concentration (10 uM for CYP450 assays and 25 uM for all others). […] Each assay was run with positive and negative controls, and concurrent controls on every plate. The follow-up (secondary) screen tested active chemical-pairs in concentration series, as well as a few additional assays not tested in the primary screen, some selected negative inactives, and several cases re-run in the concentration series for confirmatory purposes.
# Sequence of Norway rat Vesicular Monoamine Transporter (VMAT2), neurotransmitter transporter, Slc18a2 (gene 25549) (Q01827 whole entry, looked up): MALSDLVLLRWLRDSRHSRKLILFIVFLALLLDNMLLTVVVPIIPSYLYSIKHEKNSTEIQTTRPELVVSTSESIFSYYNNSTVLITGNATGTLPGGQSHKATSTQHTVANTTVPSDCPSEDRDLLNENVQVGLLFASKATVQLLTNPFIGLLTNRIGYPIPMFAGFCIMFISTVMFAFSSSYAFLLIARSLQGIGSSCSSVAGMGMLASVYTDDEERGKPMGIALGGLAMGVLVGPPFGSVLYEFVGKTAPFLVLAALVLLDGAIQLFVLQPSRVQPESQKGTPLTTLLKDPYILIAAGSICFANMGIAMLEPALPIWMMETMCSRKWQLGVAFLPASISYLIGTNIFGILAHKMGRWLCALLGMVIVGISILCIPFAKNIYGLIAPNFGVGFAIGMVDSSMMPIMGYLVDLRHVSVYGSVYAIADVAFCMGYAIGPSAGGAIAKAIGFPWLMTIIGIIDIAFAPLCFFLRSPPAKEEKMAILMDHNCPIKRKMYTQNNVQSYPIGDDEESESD
row,SMILES,outcome
1,Cn1[nH]nnc1=S,inactive
2,O=P(OCC(Br)CBr)(OCC(Br)CBr)OCC(Br)CBr (stereo unspecified),inactive
3,CC(Cc1ccc(OCC(=O)O)cc1)NCC(O)c1csc(C(F)(F)F)n1 (stereo unspecified),inactive

# Biological target: human Norepinephrine Transporter (NET), SLC6A2 (gene 6530) (UniProt P23975)
# Assay: NVS_TR_hNET: NovaScreen (NVS) Transporter Assay for human Norepinephrine Transporter (NET) (AID 2283377);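 further: cell-free membrane protein extracted from CHO cells expressing human NET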;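 on AC50: displacement of radioligand from human NET seen as loss of scintillation signal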
# How it was run: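 CHO cell extracts expressing the transporter; tritiated or iodinated tracer displaced competitively; filtration plus scintillation readout at 1 h. Single-point duplicates at 25 uM, concentration series for follow-up; activity = signal drop relative to DMSO.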
# Sequence of human Norepinephrine Transporter (NET), SLC6A2 (gene 6530) (P23975 whole entry, looked up): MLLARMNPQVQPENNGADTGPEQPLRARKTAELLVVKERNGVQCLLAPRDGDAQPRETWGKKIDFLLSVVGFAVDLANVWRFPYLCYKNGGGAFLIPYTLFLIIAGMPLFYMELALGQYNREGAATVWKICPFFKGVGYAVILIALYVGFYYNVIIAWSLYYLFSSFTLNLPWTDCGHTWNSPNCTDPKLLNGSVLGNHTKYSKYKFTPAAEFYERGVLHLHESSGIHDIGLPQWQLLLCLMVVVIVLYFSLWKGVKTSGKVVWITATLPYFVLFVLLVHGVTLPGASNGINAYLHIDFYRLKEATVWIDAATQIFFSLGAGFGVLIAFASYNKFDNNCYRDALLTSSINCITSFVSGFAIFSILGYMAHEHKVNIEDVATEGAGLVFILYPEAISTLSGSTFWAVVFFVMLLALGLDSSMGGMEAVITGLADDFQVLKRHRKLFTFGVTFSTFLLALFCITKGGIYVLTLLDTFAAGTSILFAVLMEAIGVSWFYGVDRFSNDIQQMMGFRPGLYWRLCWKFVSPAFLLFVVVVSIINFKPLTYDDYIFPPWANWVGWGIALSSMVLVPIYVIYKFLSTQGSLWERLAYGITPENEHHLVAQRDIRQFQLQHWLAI
SMILES,outcome,AC50
Oc1ccccc1Br,inactive,
N#Cc1c(-c2ccc(Cl)cc2)[nH]c(C(F)(F)F)c1Br,,16.4 µM (active)
CCC1(c2ccccc2)C(=O)N=C(O)NC1=O (stereo unspecified),inactive,
Cc1ccc2c(c1N)C(=O)c1ccccc1C2=O,,12.2 µM (active)

# Biological target: mouse Estrogen Receptor alpha (Era), Esr1 (gene 13982) (UniProt P19785)
# Assay: NVS_NR_mERa: NovaScreen (NVS) Nuclear Receptor Binding Assay for mouse Estrogen Receptor alpha (Era) (AID 2283378);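 further: hit means loss of bound radioligand signal relative to DMSO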
# How it was run: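 Test chemicals competed against a specific radioligand for binding to cell-free mouse Era. Duplicate wells at 25 uM were read 18 hours later by filter-based radiodetection, with loss of signal against DMSO scored as activity.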
# Sequence of mouse Estrogen Receptor alpha (Era), Esr1 (gene 13982) (P19785 whole entry, looked up): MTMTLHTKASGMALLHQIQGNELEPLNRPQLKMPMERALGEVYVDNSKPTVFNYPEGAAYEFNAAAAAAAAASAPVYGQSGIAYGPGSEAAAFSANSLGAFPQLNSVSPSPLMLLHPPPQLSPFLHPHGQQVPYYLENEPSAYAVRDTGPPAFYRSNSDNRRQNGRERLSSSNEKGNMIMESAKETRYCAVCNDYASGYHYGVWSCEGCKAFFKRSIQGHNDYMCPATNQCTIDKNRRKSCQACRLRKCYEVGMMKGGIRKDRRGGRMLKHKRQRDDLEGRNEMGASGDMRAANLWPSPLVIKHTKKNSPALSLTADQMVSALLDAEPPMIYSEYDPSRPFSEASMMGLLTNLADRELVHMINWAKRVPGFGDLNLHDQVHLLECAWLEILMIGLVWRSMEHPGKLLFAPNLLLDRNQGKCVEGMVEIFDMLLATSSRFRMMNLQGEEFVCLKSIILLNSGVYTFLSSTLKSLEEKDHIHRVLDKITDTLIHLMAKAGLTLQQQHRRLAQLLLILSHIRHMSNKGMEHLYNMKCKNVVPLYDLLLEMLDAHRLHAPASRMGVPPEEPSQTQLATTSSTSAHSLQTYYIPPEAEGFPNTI
row,SMILES,outcome
1,CCOP(=S)(Oc1ccc([N+](=O)[O-])cc1)c1ccccc1 (stereo unspecified),inactive
2,CC(Cl)(Cl)C(=O)O,inactive
3,c1nc[nH]n1,inactive
4,O=P1(N(CCCl)CCCl)NCCCO1 (stereo unspecified),inactive
5,ClC(Cl)(Cl)c1ccccc1,inactive
6,CCCCc1ccc(O)cc1,inactive
7,O=[N+]([O-])c1ccccc1,inactive
8,CO/N=C(/C(=O)OC)c1ccccc1COc1ccccc1C,inactive

# Biological target: Agonist Androgen Response Element (ARE), AR (gene 367) (UniProt P10275)
# Assay: OT_AR_ARELUC_AG_1440: Odyssey Thera (OT) 24-hour CHO-K1 Luciferase Assay for Agonist Androgen Response Element (ARE) (AID 2283379)
# How it was run: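 Gain-of-signal reporter endpoint: cells (CHO-K1, hamster) are treated 24 h, luciferin/ATP reagent added, and luminescence compared with DMSO baseline.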
# Sequence of Agonist Androgen Response Element (ARE), AR (gene 367) (P10275 whole entry, looked up): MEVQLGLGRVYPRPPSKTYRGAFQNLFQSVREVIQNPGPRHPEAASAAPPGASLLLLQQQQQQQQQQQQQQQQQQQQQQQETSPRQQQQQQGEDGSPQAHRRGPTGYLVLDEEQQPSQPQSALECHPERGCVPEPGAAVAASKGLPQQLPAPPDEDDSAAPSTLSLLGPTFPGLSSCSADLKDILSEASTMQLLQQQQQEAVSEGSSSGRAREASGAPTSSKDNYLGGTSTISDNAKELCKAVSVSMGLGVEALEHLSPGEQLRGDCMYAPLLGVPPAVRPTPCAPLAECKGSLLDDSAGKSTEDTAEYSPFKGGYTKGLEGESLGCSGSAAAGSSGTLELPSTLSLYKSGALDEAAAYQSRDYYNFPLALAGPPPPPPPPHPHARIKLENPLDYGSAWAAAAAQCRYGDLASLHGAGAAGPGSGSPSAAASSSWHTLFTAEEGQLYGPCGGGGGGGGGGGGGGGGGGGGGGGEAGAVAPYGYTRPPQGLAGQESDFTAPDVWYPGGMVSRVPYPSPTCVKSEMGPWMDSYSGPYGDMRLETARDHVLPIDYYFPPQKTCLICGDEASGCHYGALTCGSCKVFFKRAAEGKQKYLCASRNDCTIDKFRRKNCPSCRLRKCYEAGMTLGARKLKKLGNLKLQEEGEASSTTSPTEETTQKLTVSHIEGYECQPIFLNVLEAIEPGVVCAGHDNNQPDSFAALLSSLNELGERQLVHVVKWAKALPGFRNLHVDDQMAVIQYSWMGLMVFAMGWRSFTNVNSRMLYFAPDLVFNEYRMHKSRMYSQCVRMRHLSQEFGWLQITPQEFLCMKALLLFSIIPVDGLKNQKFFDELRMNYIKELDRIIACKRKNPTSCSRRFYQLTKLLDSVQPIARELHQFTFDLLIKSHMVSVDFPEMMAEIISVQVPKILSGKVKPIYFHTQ
row,SMILES,outcome
1,CCCCC(CC)COP(=O)(Oc1ccccc1)Oc1ccccc1 (stereo unspecified),inactive
2,CCN(CC)c1ccccc1,inactive
3,O=P(OCC(Br)CBr)(OCC(Br)CBr)OCC(Br)CBr (stereo unspecified),inactive
4,CC(C)(C)N(NC(=O)c1ccc(Cl)cc1)C(=O)c1ccccc1,inactive
5,c1cc2c3c(cccc3c1)CC2,inactive
6,[N-]=[N+]=[N-],inactive
7,CO/N=C(/C(=O)OC)c1ccccc1COc1ccccc1C,inactive

# Biological target: Estrogen receptor beta (Homo sapiens) (UniProt Q92731)
# Assay: OT_ER_ERbERb_1440: Odyssey Thera (OT) 24-hour HEK293T Protein-Complementation Assay for Estrogen Receptor-beta/-beta Homodimer (AID 2283380);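 further: scored as signal increase over DMSO baseline for both agonists and antagonists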
# How it was run: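 HEK293T cells stably expressing ER beta LBD (aa 310-547) homodimer fragment-complementation reporter, dosed 24 h. Cells formaldehyde-fixed, Draq5-stained; gain in nuclear (agonist) or nuclear plus cytoplasmic (antagonist) fluorescence versus DMSO read by laser scanning cytometry.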
# Sequence of Estrogen receptor beta (Homo sapiens) (Q92731 whole entry, looked up): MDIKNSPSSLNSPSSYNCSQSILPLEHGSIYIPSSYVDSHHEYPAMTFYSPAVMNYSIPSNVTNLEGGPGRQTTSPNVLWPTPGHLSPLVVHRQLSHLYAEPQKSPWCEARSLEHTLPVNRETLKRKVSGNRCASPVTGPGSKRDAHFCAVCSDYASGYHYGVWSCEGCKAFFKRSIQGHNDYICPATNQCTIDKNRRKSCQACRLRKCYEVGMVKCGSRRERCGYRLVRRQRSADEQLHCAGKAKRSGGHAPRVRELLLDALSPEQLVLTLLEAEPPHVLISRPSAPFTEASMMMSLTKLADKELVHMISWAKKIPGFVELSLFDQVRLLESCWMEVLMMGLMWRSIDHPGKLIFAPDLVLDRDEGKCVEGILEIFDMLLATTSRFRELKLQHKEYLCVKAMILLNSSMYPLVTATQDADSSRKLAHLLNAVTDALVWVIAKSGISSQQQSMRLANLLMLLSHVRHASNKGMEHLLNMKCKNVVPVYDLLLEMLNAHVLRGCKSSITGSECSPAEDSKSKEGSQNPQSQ
SMILES,outcome,AC50
Nc1cc2c3c(c1)C(c1ccccc1)=N[C@@H](NC(=O)c1cccnc1)C(=O)N3CC2,inactive,
CCCCc1ccccc1,inactive,
CCOP(=S)(Oc1ccc([N+](=O)[O-])cc1)c1ccccc1 (stereo unspecified),inactive,
CCCCC(CC)COP(=O)(Oc1ccccc1)Oc1ccccc1 (stereo unspecified),inactive,
Cc1ccc([N+](=O)[O-])cc1C,inactive,
CCOc1ccc(C(C)(C)COCc2cccc(Oc3ccccc3)c2)cc1,inactive,
CC(Cl)(Cl)C(=O)O,inactive,
CCN(CC)c1ccccc1,inactive,
c1nc[nH]n1,inactive,
O=P1(N(CCCl)CCCl)NCCCO1 (stereo unspecified),inactive,
ClC(Cl)(Cl)c1ccccc1,inactive,
O=S1(=O)OCC2C(CO1)C1(Cl)C(Cl)=C(Cl)C2(Cl)C1(Cl)Cl (stereo unspecified),inactive,
O=C(O)C1C(C(=O)O)C2(Cl)C(Cl)=C(Cl)C1(Cl)C2(Cl)Cl (stereo unspecified),inactive,
FC(F)(F)c1ccc(Cl)cc1,inactive,
O=P(OCC(Br)CBr)(OCC(Br)CBr)OCC(Br)CBr (stereo unspecified),inactive,
CCCCN(CCCC)N=O,inactive,
CC(C)(C)N(NC(=O)c1ccc(Cl)cc1)C(=O)c1ccccc1,inactive,
Cc1ccc(O)cc1C,inactive,
c1cc2c3c(cccc3c1)CC2,inactive,
CCCCc1ccc(O)cc1,,19.6 µM (active)
CCCCOCCOP(=O)(OCCOCCCC)OCCOCCCC,inactive,
COCCOCCO,inactive,
O=C(O)CF,inactive,
O=[N+]([O-])c1ccccc1,inactive,
CCC1(c2ccccc2)C(=O)N=C(O)NC1=O (stereo unspecified),inactive,
O=C(CBr)OCc1ccccc1,inactive,
COC(N)=O,inactive,
CC(Cc1ccc(OCC(=O)O)cc1)NCC(O)c1csc(C(F)(F)F)n1 (stereo unspecified),inactive,
CCCCC(CC)COC(=O)c1c(Br)c(Br)c(Br)c(Br)c1C(=O)OCC(CC)CCCC (stereo unspecified),inactive,
